Compound activity deposited in PubChem by National Center for Advancing Translational Sciences (NCATS).
JMJD2A Tudor inh – qHTS Assay for Inhibitors of JMJD2A-Tudor Domain | actives 4.4% (n = 390,000) | Lysine-specific demethylase 4A (Homo sapiens), O75164 | AlphaScreen JMJD2A-Tudor / H3K4me3 peptide binding | Potency, µM (highest dose often 114 µM), for the others: at the highest dose activity change, negative = inhibition, actives largely listed as inhibitors; also: potency is read from the fitted curve at half-maximal effect; % is scaled to controls: 0 for no effect and ±100 for the full control effect; nearly all actives have a fitted effect of over 50% in size
Target sequence (O75164 whole entry, looked up, the tested form may be a part): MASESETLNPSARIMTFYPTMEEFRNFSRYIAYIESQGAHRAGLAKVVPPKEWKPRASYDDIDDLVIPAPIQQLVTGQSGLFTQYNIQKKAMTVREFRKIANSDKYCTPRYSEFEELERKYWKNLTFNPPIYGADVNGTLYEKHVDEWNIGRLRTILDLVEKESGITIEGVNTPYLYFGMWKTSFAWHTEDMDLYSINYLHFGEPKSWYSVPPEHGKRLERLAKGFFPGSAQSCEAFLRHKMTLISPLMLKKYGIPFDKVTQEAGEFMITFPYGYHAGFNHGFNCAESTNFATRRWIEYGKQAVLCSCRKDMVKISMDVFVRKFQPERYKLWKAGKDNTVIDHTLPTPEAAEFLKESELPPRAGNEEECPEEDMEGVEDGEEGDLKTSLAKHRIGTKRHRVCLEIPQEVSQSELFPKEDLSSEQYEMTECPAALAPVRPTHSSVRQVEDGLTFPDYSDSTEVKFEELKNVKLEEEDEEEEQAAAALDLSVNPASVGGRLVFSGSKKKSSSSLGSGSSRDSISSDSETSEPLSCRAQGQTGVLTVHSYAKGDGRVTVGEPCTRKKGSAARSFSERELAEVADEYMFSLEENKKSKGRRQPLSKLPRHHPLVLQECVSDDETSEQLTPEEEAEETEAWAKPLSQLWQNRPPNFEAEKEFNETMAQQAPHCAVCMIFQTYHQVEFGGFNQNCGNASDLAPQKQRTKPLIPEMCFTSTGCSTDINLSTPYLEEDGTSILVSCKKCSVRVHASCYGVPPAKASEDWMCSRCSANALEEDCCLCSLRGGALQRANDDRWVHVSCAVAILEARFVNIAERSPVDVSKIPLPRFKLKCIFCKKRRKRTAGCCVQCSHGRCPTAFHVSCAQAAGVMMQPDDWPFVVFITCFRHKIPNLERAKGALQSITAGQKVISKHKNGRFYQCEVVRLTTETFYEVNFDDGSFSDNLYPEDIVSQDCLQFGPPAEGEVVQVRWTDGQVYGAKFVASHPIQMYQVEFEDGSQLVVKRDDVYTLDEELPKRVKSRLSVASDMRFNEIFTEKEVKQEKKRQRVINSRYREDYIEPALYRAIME
HP1b binding inh – HTS for Inhibitors of HP1-beta Chromodomain Interactions with Methylated Histone Tails; actives 0.56% (n = 390,000); Chromobox protein homolog 1 (Homo sapiens), P83916; AID 540317, 2011; AlphaScreen HP1-beta / biotin-H3K9me3 peptide binding; Potency, µM (series often up to 114 µM), for the others: top-dose activity change, negative = inhibition, usual class: inhibitors; also: potency is read from the fitted curve at half-maximal effect; nearly all actives have a fitted effect of over 70% in size
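HP1-beta protein (50 nM final) preincubated 30 min at room temperature with biotinylated H3(1-18)K9me3 peptide (50 nM) in PBS pH 7.4, 0.01% Tween-20, then compound added for 30 min. AlphaScreen streptavidin donor/nickel chelate acceptor beads (10 ug/mL final), 30 min dark, luminescence read.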
Six1-Eya2 inh – qHTS Assay for Inhibitors of the Six1/Eya2 Interaction; Homeobox protein SIX1 (Homo sapiens) + Protein phosphatase EYA2 (Homo sapiens), …; AlphaScreen GST-Six1/His-Eya2 binding, biochemical; stronger effect = lower value; activity change, % (test concentration not listed); actives 0.56% (n = 360,000); AID 651725, 2012; in the data active = activity change below about -65%; inconclusive = mostly about -30% to -63%; also: % is scaled to controls: 0 for no effect and ±100 for the full control effect
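Six1/Eya2 binding was read as AlphaScreen signal after compounds were pinned into GST-Six1 plus His-tagged Eya2 (5X stock 250/500 nM) in pH 8.0 Tris/NaCl/TCEP buffer, beads added, then incubated 1 h, 37 C, dark.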
CtBP-E1A inh – qHTS Assay for Inhibitors of the CtBP/E1A Interaction; CtBP / adenovirus E1A interaction (AlphaScreen); AlphaScreen GST-E1A/His-CtBP binding, 1536-well; stronger effect = lower value; activity change, % (concentration not given with the values); actives 0.49% (n = 340,000); AID 651724, 2012; in the data active = activity change below about -65%; inconclusive = mostly about -30% to -63%; also: % is scaled to controls: 0 for no effect and ±100 for the full control effect
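GST-E1A and His-tagged CtBP (125 nM each as 5X stock) were preincubated with pin-transferred compound for 2 h at 37 °C in the dark, then glutathione donor and nickel acceptor beads were added for 1 h before AlphaScreen reading.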
BAZ2B inh – qHTS Assay for Inhibitors of BAZ2B | AlphaScreen BAZ2B-H3K14Ac peptide displacement | Potency, µM (series often up to 114 µM), inactives show at the highest dose activity change, negative = inhibition, usual class: inhibitors | Bromodomain adjacent to zinc finger domain protein 2B (Homo sapiens), Q9UIF8 | actives 4.4% (n = 360,000) | AID 504333, 2011; also: potency is read from the fitted curve at half-maximal effect; % is scaled to controls: 0 for no effect and ±100 for the full control effect; nearly all actives have a fitted effect of over 60% in size
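In this displacement format the biotinylated H3(5-23) peptide acetylated at Lys14 serves as ligand at 50 nM, with BAZ2B at 50 nM in PBS pH 7.4 containing 0.01% Tween-20. Donor and acceptor beads are 10 ug/mL final.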
G9a block – qHTS Assay for Inhibitors of Histone Lysine Methyltransferase G9a; Histone-lysine N-methyltransferase EHMT2 (Homo sapiens), Q96KQ7; G9a H3K9 monomethylation, AlphaScreen, 2 h; Potency, µM (highest dose often 102 µM), for inactives: at the top dose activity, negative = inhibition, most hits filed as inhibitors; actives 8.8% (n = 350,000); AID 504332, 2011; also: potency is read from the fitted curve at half-maximal effect; % is scaled to controls: 0 for no effect and ±100 for the full control effect; nearly all actives have a fitted effect of over 75% in size
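AlphaScreen detection with an anti-monomethyl H3K9 antibody quantified product after a 2 h room-temperature reaction containing 500 nM biotinylated H3K9 peptide, 20 µM SAM and 20 nM enzyme, which had been preincubated 15 min with compound.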
* hit, by the source's call; ? = inconclusive; . = not tested or not shown; [ ] = remark or other dose. Sampled rows, rich in hits. Any-hit rate of the full collection: about 10%. Unless noted, calls follow the shape of the dose curve; as a rule, active = well fitted inhibition curve with a large enough effect; inconclusive = small, poorly fitted or top-dose-only effect; inactive = no such curve, though single readings can be large or run the other way.

SMILES	JMJD2A Tudor inh	HP1b binding inh	Six1-Eya2 inh	CtBP-E1A inh	BAZ2B inh	G9a block
Cc1cccc(NC(=O)c2ccc(N3CCOCC3)c([N+](=O)[O-])c2)n1	?	-18%	-4	-1	?	20%[59 µM]
COc1ccc(C(=O)c2cnc3ccc(C)cc3c2S(=O)(=O)c2ccccc2)cc1	?	1%	.	.	?	?
Cc1ccc(S(=O)(=O)N2CCCCC2)cc1NC(=O)COC(=O)C1CC2C=CC1C2 (centres undefined)	-16%	2%	-2	5	2%	21%
Cc1ccc(Sc2ccc(CN3CCCC3)cc2[N+](=O)[O-])cc1	45µM*	?	?	-28	?	?
O=C(/C=C/c1ccc([N+](=O)[O-])cc1)N(c1ccccn1)C1CCCCC1	56µM*	?	-22	-2	.	5.6µM*
CCCOC(=O)C1=C(C)NC2=C(C(=O)CCC2)C1c1ccc(N(C)C)cc1 (centres undefined)	-32%	-7%	-17	-11	-51%	40µM*
CC(=O)Nc1ccc(C(=O)CSc2nnc(-c3ccc(O)cc3)n2CC2CCCO2)cc1 (centres undefined)	79µM*	-14%	1	5	-28%	20µM*
COc1cccc(N2CC(NC(=O)c3cccs3)CC2=O)c1 (centres undefined)	3%	-9%	.	.	-23%	2%[59 µM]
Cc1ccccc1C(=O)c1cccn1CC(=O)NCc1ccccc1	-4%	22%	-5	0	-1%	-6%
CCN(CC)CCCNC(=O)Cn1nc(N2CCN(c3ccccc3OC)CC2)ccc1=O	-7%	15%	.	.	3%	-2%[59 µM]
COc1ccc(N2CC(C(=O)Nc3nnc(SCc4ccccn4)s3)CC2=O)cc1 (centres undefined)	-15%	22%	0	6	-6%	50µM*
Cc1ccc(S(=O)(=O)CNC(=S)c2ccc3ccccc3c2)cc1	?	-18%	-1	9	?	8.9µM*
COc1ccc(Cl)cc1NC(=O)c1cn(C2CCCC2)c(=O)c2c1c1ccccc1n2C	-16%	27%	.	.	-13%	-25%[59 µM]
CCC(C)Cn1c(/C=C/c2ccccc2)nc2ccccc21 (centres undefined)	133%	165%	.	.	146%	131%[59 µM]
C=CCOc1cccc(C(=O)Nc2ncn[nH]2)c1	-12%	29%	-1	.	56µM*	?
O=C(O)c1cc(N/N=C/c2ccc(OCc3ccccc3)cc2)ccc1Cl	-20%	17%	1	4	?	22µM*
CCc1ccccc1NC(=O)Cn1c(=O)n(CCCCCC(=O)NCc2ccc(C)cc2)c(=O)c2sccc21	-10%	41%	.	.	?	-36%[59 µM]
CCOc1ccccc1NC(=O)Cn1c(=O)n(Cc2ccccc2)c(=O)c2c(C)c(C)sc21	-4%	6%	.	.	-1%	-2%[59 µM]
C/C=C/c1ccc(OCc2cc(=O)n3cc(C)ccc3n2)c(OC)c1	-31%	20%	6	3	?	.
CC(=O)c1c(C)[nH]c(C(=O)Nc2cccc(C)c2C)c1C	-13%	2%	3	1	1%	-8%
O=C(NC(=S)Nc1cccc2ncccc12)c1cccs1	-4%	26%	-2	4	-32%	50µM*
COc1ccc2c(c1)CC(C(=O)NCCc1ccc(S(N)(=O)=O)cc1)CO2 (centres undefined)	1%	29%[57 µM]	.	.	-6%	8%[59 µM]
O=C1NN(c2ccc(F)c(Cl)c2)C(=O)/C1=C\c1cccc(OC(=O)c2cccs2)c1	79µM*	?	-13	6	?	20µM*
COc1ccccc1NC(=O)Cn1c(=O)n(CC(=O)NCc2ccccc2Cl)c(=O)c2sccc21	3%	24%	.	.	4%	-1%[59 µM]
COC(=O)c1nc(NC(C)=O)n[nH]1	.	.	.	.	4%	16µM*
SMILES	JMJD2A Tudor inh	HP1b binding inh	Six1-Eya2 inh	CtBP-E1A inh	BAZ2B inh	G9a block
N#CC1=C2N=C(N)c3c(sc4c3CCCCC4)N2C2=C(C(=O)CCC2)C1c1ccccc1 (centres undefined)	?	-6%	-24	?	45µM*	-9%[59 µM]
COc1ccc([C@H]2Sc3ccccc3N(CCN(C)C)C(=O)[C@H]2OC(C)=O)cc1	.	.	.	.	.	20%[21.5 µM]
Cc1ccc2nc(Cl)nc(-c3ccccc3)c2c1	-6%	14%	6	0	1%	20%
Cc1[nH]c2ccc(F)cc2c1CCN(Cc1cccnc1)C(=S)Nc1cccc(F)c1	?	0%	-15	-1	32µM*	?
COC(=O)c1cccc(Nc2nc(-c3cccnc3)nc3ccccc23)c1	-7%	27%	-15	-29	-4%	-46%
CN1CCN(c2ncc3ncc(=O)n(C[C@H]4CCCO4)c3n2)CC1	.	.	.	.	.	-9%[0.501 µM]
NNC(=O)CSc1nnnn1-c1ccccc1	-12%	34%	1	0	-2%	.
CS(=O)(=O)OCC(O)C(O)COS(C)(=O)=O (centres undefined)	.	.	.	.	.	-20%[12.7 µM]
CCCCCn1c(=N)c(S(=O)(=O)c2ccccc2)cc2c(=O)n3cccc(C)c3nc21	4%	31%	.	.	5%	6%[59 µM]
O=C(CSc1nc2c([nH]c3ccccc32)c(=O)n1-c1cccc(Cl)c1)NCc1ccccc1	-9%	21%[57 µM]	.	.	3%	18%[59 µM]
Cc1ccc(NC(=O)CN2C(=O)N/C(=C/c3cc(C)n(-c4ccc(C(=O)O)cc4)c3C)C2=O)cc1	79µM*	-18%	-17	-7	40µM*	28µM*
O=C(CSc1ccccc1)NCC(c1ccco1)N1CCCCC1 (centres undefined)	-10%	13%	-1	-1	-20%	3%[12.7 µM]
CCOc1ccc(NC(=O)c2cc3c(s2)-c2ccccc2OC3)cc1	-3%	43%	.	.	2%	2%[59 µM]
COc1ccc(N2CCN(CCS(=O)(=O)c3cc(Cl)ccc3Cl)CC2)cc1	?	-22%	?	-14	45µM*	-12%[2.33 µM]
COc1ccc(Nc2c(-c3ccc(C)cc3)nc3cnccn23)cc1	45µM*	-13%[57 µM]	-17	.	?	50µM*
